Measured values as given in the supplement of paper PMC11001985.
Values without a mark were called inactive.

What follows are targets tested with C#CCNC(=O)CCSSCCC(=O)NCCc1ccc(C=O)c(C=O)c1 (assay: lysine labeling ratio R10:1 (500 µM / 50 µM probe), SILAC-ABPP in living cells; higher = lower intrinsic lysine reactivity toward the probe, active = 2 or less). Details: HeLa; probe concentrations 500 vs 50 µM.
In short: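 Each lysine carries an R value: the filtered median of MS1 peptide ratios of high probe to low probe, with the median then taken over forward and reverse replicates. These came from living SILAC light and heavy HeLa cells in PBS at room temperature labelled with an alkyne-tagged, disulfide-linked lysine probe at 500 µM or 50 µM, in forward and reverse swaps. The lysates were mixed, clicked to biotin-azide, trypsin-digested, captured on neutravidin, released by DTT, alkylated and run by LC-MS/MS on a TIMS-TOF Pro. The highest value allowed is 20.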

Sequence of UniProt Q14204 (Q14204 whole entry): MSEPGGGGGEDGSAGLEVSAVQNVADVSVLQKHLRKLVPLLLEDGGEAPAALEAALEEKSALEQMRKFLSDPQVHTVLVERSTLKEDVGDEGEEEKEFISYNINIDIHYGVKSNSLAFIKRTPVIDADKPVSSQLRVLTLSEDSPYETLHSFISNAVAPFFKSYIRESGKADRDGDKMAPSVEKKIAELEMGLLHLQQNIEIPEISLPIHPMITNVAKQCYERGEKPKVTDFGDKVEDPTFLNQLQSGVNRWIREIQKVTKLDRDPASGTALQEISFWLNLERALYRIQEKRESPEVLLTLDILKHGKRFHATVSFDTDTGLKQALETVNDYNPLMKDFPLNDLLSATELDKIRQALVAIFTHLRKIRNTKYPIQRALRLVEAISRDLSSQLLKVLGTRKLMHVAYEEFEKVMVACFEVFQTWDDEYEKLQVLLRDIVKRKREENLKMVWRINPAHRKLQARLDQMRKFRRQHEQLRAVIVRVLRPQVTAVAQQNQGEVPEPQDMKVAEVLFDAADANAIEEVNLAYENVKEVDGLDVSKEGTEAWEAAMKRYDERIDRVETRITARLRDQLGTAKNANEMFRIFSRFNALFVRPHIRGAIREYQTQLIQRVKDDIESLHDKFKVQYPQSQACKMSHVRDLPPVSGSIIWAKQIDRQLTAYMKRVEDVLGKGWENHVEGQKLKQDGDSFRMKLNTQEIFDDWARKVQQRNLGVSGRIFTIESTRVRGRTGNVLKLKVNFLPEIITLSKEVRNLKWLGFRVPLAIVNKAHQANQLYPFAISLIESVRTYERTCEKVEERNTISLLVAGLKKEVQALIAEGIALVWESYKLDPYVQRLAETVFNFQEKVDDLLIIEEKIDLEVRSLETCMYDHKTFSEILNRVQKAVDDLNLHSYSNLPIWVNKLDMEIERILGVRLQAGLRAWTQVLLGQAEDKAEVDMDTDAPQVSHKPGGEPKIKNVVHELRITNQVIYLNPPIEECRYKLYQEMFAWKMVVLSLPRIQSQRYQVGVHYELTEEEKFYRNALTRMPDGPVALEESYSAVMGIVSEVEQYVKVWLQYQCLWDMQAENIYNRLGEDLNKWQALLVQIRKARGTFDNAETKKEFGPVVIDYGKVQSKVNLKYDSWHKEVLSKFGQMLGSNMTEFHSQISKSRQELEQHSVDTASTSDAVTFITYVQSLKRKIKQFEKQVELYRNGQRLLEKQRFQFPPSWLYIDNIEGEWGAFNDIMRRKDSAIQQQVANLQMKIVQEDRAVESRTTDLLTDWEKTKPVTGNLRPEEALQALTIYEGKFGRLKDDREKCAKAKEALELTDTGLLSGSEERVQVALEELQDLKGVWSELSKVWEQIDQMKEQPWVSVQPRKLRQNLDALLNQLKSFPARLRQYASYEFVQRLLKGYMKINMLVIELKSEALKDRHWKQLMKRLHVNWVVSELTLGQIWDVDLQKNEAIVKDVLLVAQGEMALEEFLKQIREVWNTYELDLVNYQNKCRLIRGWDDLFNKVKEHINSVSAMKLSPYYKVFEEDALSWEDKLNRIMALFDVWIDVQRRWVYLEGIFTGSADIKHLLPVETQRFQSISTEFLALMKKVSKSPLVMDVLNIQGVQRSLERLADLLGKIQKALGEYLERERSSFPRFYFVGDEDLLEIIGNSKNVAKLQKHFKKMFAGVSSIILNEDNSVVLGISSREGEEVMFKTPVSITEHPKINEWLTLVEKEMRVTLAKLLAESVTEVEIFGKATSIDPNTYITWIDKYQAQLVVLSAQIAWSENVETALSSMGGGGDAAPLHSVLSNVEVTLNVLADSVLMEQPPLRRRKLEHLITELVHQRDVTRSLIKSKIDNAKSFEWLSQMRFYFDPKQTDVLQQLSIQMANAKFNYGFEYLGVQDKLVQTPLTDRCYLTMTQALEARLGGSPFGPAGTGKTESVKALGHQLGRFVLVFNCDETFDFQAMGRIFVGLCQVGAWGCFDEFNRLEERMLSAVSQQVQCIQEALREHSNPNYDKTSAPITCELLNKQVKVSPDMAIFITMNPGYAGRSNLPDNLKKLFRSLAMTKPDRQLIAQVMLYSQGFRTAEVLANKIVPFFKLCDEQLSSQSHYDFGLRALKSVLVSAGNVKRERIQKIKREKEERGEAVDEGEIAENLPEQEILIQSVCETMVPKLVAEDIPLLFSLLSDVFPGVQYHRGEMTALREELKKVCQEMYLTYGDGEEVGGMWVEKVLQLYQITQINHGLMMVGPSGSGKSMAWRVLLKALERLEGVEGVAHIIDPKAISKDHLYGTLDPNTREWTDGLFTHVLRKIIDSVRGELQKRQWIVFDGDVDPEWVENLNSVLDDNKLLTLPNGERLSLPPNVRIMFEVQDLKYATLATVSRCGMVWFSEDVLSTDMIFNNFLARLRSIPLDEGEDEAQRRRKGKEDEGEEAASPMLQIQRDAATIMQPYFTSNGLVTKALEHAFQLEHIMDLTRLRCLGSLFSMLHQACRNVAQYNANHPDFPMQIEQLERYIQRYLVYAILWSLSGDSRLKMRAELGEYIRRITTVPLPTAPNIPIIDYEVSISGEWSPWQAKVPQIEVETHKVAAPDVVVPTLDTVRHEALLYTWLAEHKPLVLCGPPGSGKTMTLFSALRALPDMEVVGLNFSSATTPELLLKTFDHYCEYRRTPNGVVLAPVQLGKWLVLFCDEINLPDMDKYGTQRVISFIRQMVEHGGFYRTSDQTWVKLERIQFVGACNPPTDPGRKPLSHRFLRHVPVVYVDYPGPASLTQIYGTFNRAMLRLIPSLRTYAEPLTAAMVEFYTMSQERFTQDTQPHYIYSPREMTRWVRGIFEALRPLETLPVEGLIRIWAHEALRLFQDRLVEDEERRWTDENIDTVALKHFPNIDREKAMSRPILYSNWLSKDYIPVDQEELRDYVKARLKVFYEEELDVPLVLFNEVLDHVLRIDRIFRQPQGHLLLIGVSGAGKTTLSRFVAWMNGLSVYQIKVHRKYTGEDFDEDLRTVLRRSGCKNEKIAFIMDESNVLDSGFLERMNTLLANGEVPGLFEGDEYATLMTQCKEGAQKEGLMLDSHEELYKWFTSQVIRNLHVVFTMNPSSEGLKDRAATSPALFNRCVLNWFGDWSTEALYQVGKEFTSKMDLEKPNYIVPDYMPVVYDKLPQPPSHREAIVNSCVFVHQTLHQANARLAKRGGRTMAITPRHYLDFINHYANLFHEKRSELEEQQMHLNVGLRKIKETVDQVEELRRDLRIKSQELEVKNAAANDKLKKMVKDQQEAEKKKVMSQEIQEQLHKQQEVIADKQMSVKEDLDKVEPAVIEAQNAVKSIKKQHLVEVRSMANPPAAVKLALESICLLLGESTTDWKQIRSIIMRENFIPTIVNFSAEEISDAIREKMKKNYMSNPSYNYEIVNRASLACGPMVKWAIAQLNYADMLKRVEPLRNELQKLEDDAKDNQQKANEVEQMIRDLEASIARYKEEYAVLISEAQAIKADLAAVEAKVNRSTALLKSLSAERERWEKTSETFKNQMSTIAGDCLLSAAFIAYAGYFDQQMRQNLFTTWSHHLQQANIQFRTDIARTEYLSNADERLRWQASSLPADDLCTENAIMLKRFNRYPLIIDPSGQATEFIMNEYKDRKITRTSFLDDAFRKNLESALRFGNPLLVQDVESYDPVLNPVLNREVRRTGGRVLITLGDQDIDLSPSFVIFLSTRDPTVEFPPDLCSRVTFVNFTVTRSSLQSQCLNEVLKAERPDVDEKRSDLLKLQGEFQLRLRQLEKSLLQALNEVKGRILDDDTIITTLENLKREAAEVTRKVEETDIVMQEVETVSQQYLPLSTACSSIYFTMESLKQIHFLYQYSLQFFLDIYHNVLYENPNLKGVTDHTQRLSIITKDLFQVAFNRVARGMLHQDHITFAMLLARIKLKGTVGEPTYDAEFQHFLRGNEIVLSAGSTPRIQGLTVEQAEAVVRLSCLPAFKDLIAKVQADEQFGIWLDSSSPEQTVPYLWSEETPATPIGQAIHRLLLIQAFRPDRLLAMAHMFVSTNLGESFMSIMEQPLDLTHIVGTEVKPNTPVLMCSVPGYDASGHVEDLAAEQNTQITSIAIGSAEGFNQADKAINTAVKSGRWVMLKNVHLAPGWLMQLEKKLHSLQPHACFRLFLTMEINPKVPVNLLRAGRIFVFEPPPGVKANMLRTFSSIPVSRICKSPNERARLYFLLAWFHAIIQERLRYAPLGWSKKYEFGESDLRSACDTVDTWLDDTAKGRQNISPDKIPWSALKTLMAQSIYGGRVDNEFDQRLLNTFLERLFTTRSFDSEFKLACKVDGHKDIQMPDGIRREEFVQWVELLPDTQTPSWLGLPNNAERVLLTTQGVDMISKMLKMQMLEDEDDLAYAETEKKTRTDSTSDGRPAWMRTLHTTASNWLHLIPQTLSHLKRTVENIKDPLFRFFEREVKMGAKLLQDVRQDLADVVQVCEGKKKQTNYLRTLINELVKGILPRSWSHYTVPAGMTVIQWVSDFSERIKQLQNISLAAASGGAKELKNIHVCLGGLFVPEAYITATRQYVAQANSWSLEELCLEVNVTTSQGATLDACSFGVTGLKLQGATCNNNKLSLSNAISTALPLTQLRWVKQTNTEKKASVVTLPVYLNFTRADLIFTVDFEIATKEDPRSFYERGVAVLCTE
Sequence of UniProt Q9BUR5 (Q9BUR5 whole entry): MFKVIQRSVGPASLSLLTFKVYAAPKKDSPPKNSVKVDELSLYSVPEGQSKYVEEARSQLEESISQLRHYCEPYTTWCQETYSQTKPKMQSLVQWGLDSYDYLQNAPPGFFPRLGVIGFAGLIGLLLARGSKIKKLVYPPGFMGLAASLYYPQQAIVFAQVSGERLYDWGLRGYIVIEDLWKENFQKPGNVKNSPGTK
Sequence of UniProt Q06830 (Q06830 whole entry): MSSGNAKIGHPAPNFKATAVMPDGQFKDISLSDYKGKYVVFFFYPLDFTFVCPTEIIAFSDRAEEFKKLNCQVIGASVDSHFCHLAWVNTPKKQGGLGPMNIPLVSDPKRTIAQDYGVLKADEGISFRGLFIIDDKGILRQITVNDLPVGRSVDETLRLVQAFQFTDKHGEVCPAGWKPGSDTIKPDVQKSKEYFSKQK
Sequence of UniProt Q9Y5J9 (Q9Y5J9 whole entry): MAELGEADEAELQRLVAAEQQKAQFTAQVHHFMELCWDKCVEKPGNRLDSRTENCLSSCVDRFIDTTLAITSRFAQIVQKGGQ

Row | Target | lysine labeling ratio R10:1
1 | EPRS (lysine site: K360) (UniProt P07814) | 1.77 (active)
2 | XRCC6 (lysine site: K129) (UniProt P12956) | 1.62 (active)
3 | SERBP1 (lysine site: K76) (UniProt Q8NC51) | 1.17 (active)
4 | UniProt P62899 (lysine site: K75) | 2.92
5 | ITGB1 (lysine site: K72) (UniProt P05556) | 1.91 (active)
6 | UniProt Q29980 (lysine site: K190) | 1.17 (active)
7 | SPTAN1 (lysine site: K190) (UniProt Q13813) | 4.11
8 | RPS5 (lysine site: K47) (UniProt P46782) | 1.01 (active)
9 | GGT1 (lysine site: K181) (UniProt P19440) | 1.46 (active)
10 | UniProt P62829 (lysine site: K123) | 0.877 (active)
11 | TIMM8B (lysine site: K80) (UniProt Q9Y5J9) | 1.18 (active)
12 | DYNC1H1 (lysine site: K2239) (UniProt Q14204) | 6.84
13 | LMAN1 (lysine site: K372) (UniProt P49257) | 2.72
14 | APOO (lysine site: K51) (UniProt Q9BUR5) | 0.799 (active)
15 | FH (lysine site: K80) (UniProt P07954) | 1.86 (active)
16 | UniProt Q15149 (lysine site: K4027) | 2.34
17 | LAMA5 (lysine site: K2481) (UniProt O15230) | 1.15 (active)
18 | CPM (lysine site: K338) (UniProt P14384) | 4.51
19 | UniProt Q9UKX5 (lysine site: K402) | 0.975 (active)
20 | PTPRS (lysine site: K370) (UniProt Q13332) | 2.37
21 | UniProt P25705 (lysine site: K434) | 1.73 (active)
22 | PRDX1 (lysine site: K109) (UniProt Q06830) | 2.64
23 | ILF3 (lysine site: K214) (UniProt Q12906) | 1.16 (active)
24 | LRP1 (lysine site: K2653) (UniProt Q07954) | 1.54 (active)
